This is part of a sample that, as a whole, favours compounds with a hit. Of some 79,000 tested, about 15% had one in any assay. A number with no mark means an inactive call. Active and inactive are the calls of the source. Cut-off read from the data, not from the text of the source: active = growth inhibition above about 70%; inactive = the rest.
Tests used:
[1] = NCI Yeast Anticancer Drug Screen. Data for the wt2 strain (AID 169);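 note: 0% = growth of vehicle-treated yeast cultures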; conditions: S. cerevisiae wt2 strain growth inhibition, stronger effect = higher value
Method in brief: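 Growth of compound-treated yeast is measured and expressed as inhibition relative to vehicle-only controls.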

[2] = NCI Yeast Anticancer Drug Screen. Data for the sgs1 strain (AID 173);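 note: 0% = growth of vehicle-only control cultures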; conditions: S. cerevisiae sgs1 mutant, stronger effect = higher value
Method in brief: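 Strain with an altered DNA repair or cell cycle pathway exposed to compound. Growth then measured. Value = inhibition versus vehicle control.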

[3] = NCI Yeast Anticancer Drug Screen. Data for the mlh1 rad18 strain (AID 175); conditions: S. cerevisiae mlh1 rad18 strain growth inhibition, stronger effect = higher value
Method in brief: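 A repair-deficient yeast strain is exposed to test compound, and growth is scored relative to vehicle-treated controls.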

[4] = NCI Yeast Anticancer Drug Screen. Data for the rad52 strain (AID 147);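 note: 0% = growth of vehicle-treated control cultures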; conditions: S. cerevisiae rad52 mutant growth inhibition, stronger effect = higher value
Method in brief: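 Growth of repair-deficient yeast cells was compared between compound-treated and vehicle-treated cultures to give percent inhibition.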

[5] = NCI Yeast Anticancer Drug Screen. Data for the wt1 strain (AID 149);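 note: 0% = growth of vehicle-treated wt1 cultures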; conditions: S. cerevisiae wt1 strain (SPY 50644) growth inhibition, stronger effect = higher value
Method in brief: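 Compounds are added to wt1 yeast cultures. Growth is then measured. Inhibition is expressed relative to vehicle-treated controls.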

[6] = NCI Yeast Anticancer Drug Screen. Data for the rad50EPP+ strain (AID 151);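 note: 0% = growth of vehicle-treated control cultures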; conditions: S. cerevisiae rad50 mutant strain, stronger effect = higher value
Method in brief: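 Measured: growth inhibition of rad50EPP+ yeast. Reference: vehicle-treated controls. Screen uses strains with defined genetic alterations in DNA damage repair or cell cycle control.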

[7] = NCI Yeast Anticancer Drug Screen. Data for the mgt1 strain (AID 153); conditions: S. cerevisiae mgt1 mutant growth inhibition, stronger effect = higher value
Method in brief: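 Compounds were applied to mgt1 mutant yeast, and growth was then compared against vehicle-treated control cultures to give percent inhibition.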

[8] = NCI Yeast Anticancer Drug Screen. Data for the rad50 strain (AID 155);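 note: 0% = growth of vehicle-only cultures of the same strain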; conditions: S. cerevisiae rad50 strain growth inhibition, stronger effect = higher value
Method in brief: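 Inhibition values express reduced yeast growth in compound-treated cultures relative to vehicle-treated controls.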

[9] = NCI Yeast Anticancer Drug Screen. Data for the mec2-1 strain (AID 157); conditions: S. cerevisiae mec2-1 strain, stronger effect = higher value
Method in brief: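 Compounds were applied to mec2-1 yeast cells. Their growth was then compared with that of vehicle-treated cultures to give growth inhibition.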

[10] = NCI Yeast Anticancer Drug Screen. Data for the rad14 strain (AID 159);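 note: 0% = growth of vehicle-treated control cultures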; conditions: S. cerevisiae rad14 strain growth inhibition, stronger effect = higher value
Method in brief: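 A mutant yeast strain defective in DNA damage repair is treated with compound; inhibition of its growth is scored against untreated, vehicle-exposed cultures.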

[11] = NCI Yeast Anticancer Drug Screen. Data for the sgs1 mgt1 strain (AID 161);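 note: 0% = growth of cultures given vehicle only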; conditions: S. cerevisiae sgs1 mgt1 strain, stronger effect = higher value
Method in brief: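 Yeast cells carrying a defined DNA-repair defect were exposed to test compounds. Growth inhibition was measured relative to vehicle-treated controls.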

[12] = NCI Yeast Anticancer Drug Screen. Data for the CLN2oe strain (AID 163);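 note: 0% = growth of vehicle-only control cultures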; conditions: S. cerevisiae CLN2oe strain, stronger effect = higher value
Method in brief: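 Cells of an engineered yeast line with disturbed cell-cycle regulation are treated with compound. Inhibition of growth is then calculated relative to the vehicle-treated reference.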

[13] = NCI Yeast Anticancer Drug Screen. Data for the cln2 rad14 strain (AID 165);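 note: 0% = growth equal to vehicle treated cultures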; conditions: S. cerevisiae cln2 rad14 strain, stronger effect = higher value
Method in brief: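 Strain: cln2 rad14 yeast, altered in cell cycle control and DNA damage repair. Read-out: growth inhibition vs vehicle.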

[14] = NCI Yeast Anticancer Drug Screen. Data for the bub3 strain (AID 167); conditions: S. cerevisiae bub3 mutant strain, stronger effect = higher value
Method in brief: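 Steps: expose the mutant yeast strain to compound; grow alongside vehicle-treated cultures; measure growth; express inhibition against the vehicle cultures.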

[15] = at 5.0 µM (retest, dose inferred, filed as 0.5)
[16] = at 50.0 µM (retest, dose inferred, filed as 5.0)

Nc1ccc2c(c1)C(=O)c1cccc(N)c1C2=O
growth inhibition ([1]; at 1.2 µM): -2% | growth inhibition ([1]; at 3.7 µM): 11% | growth inhibition ([1]; at 11.0 µM): 19% | growth inhibition ([1]; at 33.0 µM): 56% | growth inhibition ([1]; at 100.0 µM): 72% (active) | growth inhibition ([2]; at 1.2 µM): -4% | growth inhibition ([2]; at 3.7 µM): 3% | growth inhibition ([2]; at 11.0 µM): 37% | growth inhibition ([2]; at 33.0 µM): 79% (active) | growth inhibition ([2]; at 100.0 µM): 85% (active) | growth inhibition [3, 15]: 18% | growth inhibition [3, 16]: 93% (active) | growth inhibition ([3]; at 50.0 µM): 72.5% (active)

CCN(CC)C(C)(C)C(=O)/C=C/c1ccccc1
growth inhibition ([4]; at 1.2 µM): -1% | growth inhibition ([4]; at 3.7 µM): -1% | growth inhibition ([4]; at 11.0 µM): 0% | growth inhibition ([4]; at 33.0 µM): -1% | growth inhibition ([4]; at 100.0 µM): 2% | growth inhibition ([5]; at 1.2 µM): 0% | growth inhibition ([5]; at 3.7 µM): 5% | growth inhibition ([5]; at 11.0 µM): 2% | growth inhibition ([5]; at 33.0 µM): 2% | growth inhibition ([5]; at 100.0 µM): 4% | growth inhibition ([6]; at 1.2 µM): 2% | growth inhibition ([6]; at 3.7 µM): 6% | growth inhibition ([6]; at 11.0 µM): 8% | growth inhibition ([6]; at 33.0 µM): 6% | growth inhibition ([6]; at 100.0 µM): 5% | growth inhibition ([7]; at 1.2 µM): -3% | growth inhibition ([7]; at 3.7 µM): -3% | growth inhibition ([7]; at 11.0 µM): -3% | growth inhibition ([7]; at 33.0 µM): -1% | growth inhibition ([7]; at 100.0 µM): 2% | growth inhibition ([8]; at 1.2 µM): 0% | growth inhibition ([8]; at 3.7 µM): 2% | growth inhibition [8, 15]: 19% | growth inhibition ([8]; at 11.0 µM): 0% | growth inhibition ([8]; at 33.0 µM): 1% | growth inhibition [8, 16]: 80% (active) | growth inhibition ([8]; at 50.0 µM): 17.2% | growth inhibition ([8]; at 100.0 µM): 3% | growth inhibition ([9]; at 1.2 µM): 1% | growth inhibition ([9]; at 3.7 µM): 6% | growth inhibition [9, 15]: -15% | growth inhibition ([9]; at 11.0 µM): 5% | growth inhibition ([9]; at 33.0 µM): 9% | growth inhibition [9, 16]: 47% | growth inhibition ([9]; at 50.0 µM): 13.7% | growth inhibition ([9]; at 100.0 µM): 4% | growth inhibition ([10]; at 1.2 µM): -3% | growth inhibition ([10]; at 3.7 µM): -3% | growth inhibition ([10]; at 11.0 µM): 1% | growth inhibition ([10]; at 33.0 µM): 5% | growth inhibition ([10]; at 100.0 µM): 14% | growth inhibition [11, 15]: 42% | growth inhibition [11, 16]: 92% (active) | growth inhibition ([11]; at 50.0 µM): 17.6% | growth inhibition ([12]; at 1.2 µM): -4% | growth inhibition ([12]; at 3.7 µM): -12% | growth inhibition ([12]; at 11.0 µM): -4% | growth inhibition ([12]; at 33.0 µM): 1% | growth inhibition ([12]; at 100.0 µM): 2% | growth inhibition [13, 15]: -9% | growth inhibition [13, 16]: 46% | growth inhibition ([13]; at 50.0 µM): 7.15% | growth inhibition ([14]; at 1.2 µM): -1% | growth inhibition ([14]; at 3.7 µM): -3% | growth inhibition [14, 15]: 9% | growth inhibition ([14]; at 11.0 µM): 0% | growth inhibition ([14]; at 33.0 µM): -1% | growth inhibition [14, 16]: 77% (active) | growth inhibition ([14]; at 50.0 µM): 17.8% | growth inhibition ([14]; at 100.0 µM): -5% | growth inhibition ([1]; at 1.2 µM): 0% | growth inhibition ([1]; at 3.7 µM): -1% | growth inhibition ([1]; at 11.0 µM): -1% | growth inhibition ([1]; at 33.0 µM): 3% | growth inhibition ([1]; at 100.0 µM): 6% | growth inhibition ([2]; at 1.2 µM): 2% | growth inhibition ([2]; at 3.7 µM): 1% | growth inhibition ([2]; at 11.0 µM): 4% | growth inhibition ([2]; at 33.0 µM): 6% | growth inhibition ([2]; at 100.0 µM): 7%

From PubChem BioAssay (NCI)
